# Sampled rows, rich in hits. Any-hit rate of the full collection: about 1.9%.
# PABP FP inh: blocks human PABP binding to poly(A) RNA. P11940. fluorescence polarization. inhibition, % at 35 µM. 290,000 compounds, 1% hits;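 note: calls also rest on retests at 20 µM and on dose response follow-up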
# GRK2 aptamer HTS: human GRK2 inhibition via aptamer displacement; P25098; bead flow cytometry, FAM-aptamer displacement from GRK2; inhibition of aptamer binding, % at 10 µM; 330,000 compounds, 0.59% hits;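 active = inhibition of aptamer binding above 40%, roughly 3 SD of noise, on plates passing a quality check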;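 note: median bead fluorescence of bound FAM aptamer so fluorescent compounds give negative values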
# PERK inh: human PERK inhibition, primary cell-based screen; CHO PERK-DD fusion, SEAP luminescence translation reporter; inhibition, % at 5.6 µM; 220,000 compounds, 0.17% hits; AID 1416;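 active = inhibition above the mean inhibition of all tested compounds plus 3 SD, set separately per screening campaign, cut at about 2.9% in these data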;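 note: PERK kinase domain activated by AP20187 dimerizer at 100 nM; 0% = DMSO with dimerizer and 100% = rapamycin at 8.4 µM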
# MLLE-PAM2 inh: inhibitors of microRNA-mediated deadenylation, human PABP1 MLLE binding; P11940; GST-MLLE / FITC-PAM2 fluorescence polarization; inhibition, % at 20 µM; 360,000 compounds, 0.36% hits; AID 588489; in the data active = inhibition above about 35%, passing the limit was not always enough;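 note: plate controls were DMSO wells with GST-MLLE for no effect and wells lacking GST-MLLE protein for full effect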
# eIF4H inh: inhibitors of RNA binding by human eIF4H. Q15056. eIF4H fluorescence polarization binding assay. inhibition, % at 35 µM. 290,000 compounds, 0.94% hits. AID 2012;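 note: calls also rest on retests at 20 µM and on dose response follow-up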
# * = called active by the depositor; ? = inconclusive; · = not tested or not shown; + = active, no number. Unless noted, the rule behind the calls is not given here.
SMILES,PABP FP inh,GRK2 aptamer HTS,PERK inh,MLLE-PAM2 inh,eIF4H inh
CC[C@@H]1C=C(C)C[C@H](C)C[C@H](OC)[C@H]2O[C@@](O)(C(=O)C(=O)N3CCCC[C@H]3C(=O)O[C@H](/C(C)=C/[C@@H]3CC[C@@H](O)[C@H](OC)C3)[C@H](C)[C@@H](O)CC1=O)[C@H](C)C[C@@H]2OC,8,·,95*,·,-4
COc1ccc2nc(NC(=O)CSc3n[nH]c(N)n3)sc2c1,·,0,·,-35,·
Clc1ccc(-c2nc3ncccn3c2Nc2ccc3c(c2)OCO3)cc1,54*,0,0,-2,61*
C=CCN1C(=O)/C(=C2/Sc3ccccc3N2CCCS(=O)(=O)O)SC1=S,36,3,1,41*,12
S=c1[nH]nc(-c2cccc(Cl)c2)n1/N=C/c1ccco1,13,·,1,·,14
C=CCn1c(N)c(C(=O)OCC)sc1=S,-6,1,0,49*,-13
O=C(NC(=S)N1CCN(C(c2ccccc2)c2ccccc2)CC1)c1ccc(S(=O)(=O)N2CCOCC2)cc1,-1,5,0,9,5
COc1ccc(C(=O)COC(=O)c2sccc2C)cc1OC,·,0,·,-7,·
O=C(CCCCCCCC(=O)N1CCCC1)N1CCCC1,·,·,·,7,·
CC[C@@]1(O)C(=O)OCc2c1cc1n(c2=O)Cc2cc3c(N)cccc3nc2-1,29*,4,·,-9,92*
CC1CCN(C(=S)c2ccc([N+](=O)[O-])cc2)CC1,21,1,1,44*,3
N#Cc1nc2ccccc2n1OCc1ccccc1,·,·,·,-12,·
CCC(C)n1c(=S)[nH]c2c(sc3ccc([N+](=O)[O-])cc32)c1=O (stereo not given),0,0,0,18,-4
CCCc1cc(C(=O)Nc2cc(Cl)ccc2O)no1,-12,6,·,-33,8
O=C(CNc1ccc2ccccc2c1)N/N=C/c1ccc(OC(=O)/C=C/c2ccco2)cc1,+,0,0,-32,71*
CCCCN1C(=O)/C(=C2\SC(N3CCCCC3)=NC2=O)c2ccccc21,-4,2,0,40*,-8
CCC(=O)N(C)CCc1cc2c(c(OC)c1/C=N/NC(=O)c1ccccc1O)OCO2,-4,83*,0,5,-2
C/C(=N\NC(=O)CCCOc1ccc(Cl)cc1C)c1ccc(C)o1,8,90*,1,8,-10
CC(=O)c1ccc(OCc2cc(C(=O)N3CC4C[C@@H]5CC3C[C@H](C4)C5)no2)cc1,9,0,·,13,0
C=CC(=O)NCCCc1cc(C(C)(C)C)c(O)c(C(C)(C)C)c1,4,1,0,7,1
CCC(=O)Nc1ccc(Cl)c(NC(=S)NC(=O)COc2ccccc2)c1,0,3,1,39*,-4
Cc1ccc(NC(=S)Nc2ccc3[nH]c(=O)[nH]c3c2)cc1C,-4,2,2,43*,6
CC(=O)Oc1ccc2c(=O)c(Oc3ccccc3)coc2c1OC(C)=O,2.0*,9,0,4,98*
CCOc1ccc(N)c(SSc2cc(OCC)ccc2N)c1,12,1,·,18,2
CCCCNC(=O)Oc1c(Br)cc2sc(=O)oc2c1Br,103*,12,1,·,96*
SMILES,PABP FP inh,GRK2 aptamer HTS,PERK inh,MLLE-PAM2 inh,eIF4H inh
O=C(Nc1cccc(F)c1)C1CCCN(S(=O)(=O)c2cnc[nH]2)C1 (stereo not given),5,0,·,8,-5
CCOC(=O)c1ccc(NS(=O)(=O)c2c(N)n(C)c(=O)n(C)c2=O)cc1,·,1,·,11,·
CCOc1ccc(N2C(=O)CC(N(Cc3ccco3)C(=O)CCC(=O)O)C2=O)cc1 (stereo not given),-2,3,1,-4,4
COc1ccc(CN(C)C(=O)Cn2cc(C)c(=O)[nH]c2=O)cc1OC,·,·,·,7,·
CCN(CC)CCNS(=O)(=O)c1ccc(C(=O)NN)cc1,-3,1,1,14,-9
Cc1cccc(N2CCN(C(=O)c3ccc4nc(-c5ccco5)c(-c5ccco5)nc4c3)CC2C)c1 (stereo not given),79*,0,0,12,93*
CCCn1c(N)c(C(=S)NC(=O)C2CC2)c(=O)n(C)c1=O,-6,·,0,41*,2
Cc1ccc(C(=O)NC(=S)Nc2cccc(-c3nc4ccccc4s3)c2)cc1,-6,0,1,41*,10
O=C(NC1CC1)c1ccc(NC(=O)C2CCC2)cc1,·,·,·,16,·
N#C/C(=C\c1ccc[nH]1)C(=O)Nc1ccccc1[N+](=O)[O-],57*,6,·,-17,79*
O=C1NC(c2ccco2)Nc2sc3c(c21)CCN(Cc1ccccc1)C3 (stereo not given),124*,2,2,-74,116*
COc1ccc(Cl)cc1C=CC=Nc1ccccc1O,·,·,·,-34,·
O=C(CSc1nc2cc(Cl)ccc2o1)NC1CC1,·,1,·,9,·
CC(C(=O)O)N1C(=O)/C(=C/c2cccn2C)SC1=S (stereo not given),+,2,1,-135,93
CN(C(=O)COC(=O)c1ccc2c(c1)NC(=O)CS2)C1CCS(=O)(=O)C1 (stereo not given),5,2,1,28,0
Cn1c(CCNC(=O)c2ccccc2)nc2cc(NC(=O)c3ccco3)ccc21,-4,5,-1,-3,-4
CCSc1sccc1C1C(C#N)=C(N)N(c2cccnc2)C2=C1C(=O)CCC2 (stereo not given),18,3,-1,45*,14
Cc1c(CCC(=O)NCCCCCC(=O)O)c(=O)oc2cc3occ(-c4ccccc4)c3cc12,49*,0,·,12,72*
CCOC(=O)COc1nc(-c2ccco2)cc(-c2ccco2)c1C#N,58*,0,0,-30,89*
COc1ccc(NS(=O)(=O)c2ccc(N3CCOCC3)c(NC(=O)c3ccccc3Cl)c2)cc1,10,4,-1,5,0
O=C(NCc1ccco1)c1nn2c(C(F)(F)F)cc(-c3cccs3)nc2c1Br,30,19,0,25,-2
Cc1nc(-n2[nH]c3c(c2=O)CCCC3)[nH]c(=O)c1Cc1ccccc1,104*,0,-1,-96,?
COc1ccc(CCNC(=O)Cn2nnc(C(=O)Nc3cc(C)ccc3C)c2N)cc1OC,-7,3,·,-1,-4
N/C(=N\OC(=O)/C=C/c1ccccc1)c1cccnc1,0,0,0,-9,-5
CCOC(=O)c1c(NC(=O)c2ccccc2)sc2c1CCc1ccccc1-2,13,2,0,43*,8
SMILES,PABP FP inh,GRK2 aptamer HTS,PERK inh,MLLE-PAM2 inh,eIF4H inh
CCCc1cc(-n2ccnc2)n2c(nc3ccccc32)c1C#N,117,0,0,-48,125*
CC(=O)O[C@@H]1C[C@@]2(C)[C@@H](CC[C@H]2[C@@H](C)/C=C\CC(C)C)C2=C[C@@H](O)[C@@]3(O)C[C@@H](O)[C@H](O)C[C@]3(CO)[C@]21O,·,·,·,9,·
O=C(Nc1cccc(Oc2ccc(C(=O)O)c(C(=O)O)c2)c1)c1ccc(-c2ccccc2)cc1,13,5,1,3,66*
O=C(Nc1ccncc1)c1ccc2ncsc2c1,·,0,·,12,·
O=C(NC(=S)Nc1cc([N+](=O)[O-])ccc1O)c1cccnc1,2,0,0,42*,7
O=C1C(Cl)=C(Nc2ccccc2)C(=O)c2ccccc21,-18,0,1,-1,11

# Screening data deposited in PubChem by several laboratories.
